# Source: PubChem BioAssay (National Center for Advancing Translational Sciences (NCATS))
# RECQ1 inh = inhibitors of human RECQ1 DNA helicase. AID 2549. RECQ1 DNA unwinding, red fluorescence kinetic read. Potency, µM (highest dose often 57.3 µM), inactives show at the highest dose activity, negative = inhibition, most hits filed as inhibitors. actives 0.54% (n = 240,000);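 further: plate controls were vehicle for no effect and no enzyme for full effect; nearly all actives have a fitted effect of over 30% in size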
# Target sequence (P46063 whole entry, looked up): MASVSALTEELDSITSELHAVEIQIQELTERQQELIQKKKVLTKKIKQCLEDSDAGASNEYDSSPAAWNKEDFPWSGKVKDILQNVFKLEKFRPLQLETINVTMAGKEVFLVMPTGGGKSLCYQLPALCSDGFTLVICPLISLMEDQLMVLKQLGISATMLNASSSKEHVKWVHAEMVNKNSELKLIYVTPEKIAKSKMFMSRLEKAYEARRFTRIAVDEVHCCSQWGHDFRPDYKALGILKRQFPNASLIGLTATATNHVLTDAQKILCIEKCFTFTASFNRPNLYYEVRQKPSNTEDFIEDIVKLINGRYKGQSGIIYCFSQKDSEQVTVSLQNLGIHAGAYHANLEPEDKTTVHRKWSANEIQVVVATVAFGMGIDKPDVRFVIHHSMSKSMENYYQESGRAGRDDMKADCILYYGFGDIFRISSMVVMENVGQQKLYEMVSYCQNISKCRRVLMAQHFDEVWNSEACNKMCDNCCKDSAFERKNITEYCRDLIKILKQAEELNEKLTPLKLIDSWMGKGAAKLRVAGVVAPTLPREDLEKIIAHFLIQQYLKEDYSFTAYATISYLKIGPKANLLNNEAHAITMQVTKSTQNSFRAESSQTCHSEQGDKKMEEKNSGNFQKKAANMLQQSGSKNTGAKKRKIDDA
#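 RECQ1T1 50 nM; forked duplex (20 bp + 30-nt ss tails) 200 nM, ATP 2 mM final; pH 8.0, 2 mM MgCl2, 2.5 ug/ml poly(dI-dC); 15 min compound preincubation; discontinuous kinetic read over 2 h at RT.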
# APEX1 inh = APE1 (human) endonuclease inhibition; actives 0.35% (n = 350,000); P27695; Potency, µM (top dose mostly 65.8 µM), for inactives: top-dose activity change, negative = inhibition, actives largely listed as inhibitors; AID 2517; recombinant APE1, TAMRA/BHQ-2 abasic DNA cleavage fluorescence;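 further: plate controls were vehicle for no effect and reference inhibitor for full effect; nearly all actives have a fitted effect of over 55% in size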
#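 Readout is kinetic fluorescence (ex 525, em 598 nm) from cleavage of 50 nM TAMRA/BHQ-2 THF abasic duplex by 0.75 nM APE1, compound added 15 min beforehand at RT.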
# WRN inhibitor = blocks human WRN helicase. Q14191. WRN helicase unwinding, fluorescent forked duplex, kinetic. Potency, µM (highest dose often 114 µM), for inactives: top-dose activity change, negative = inhibition, actives largely listed as inhibitors. actives 0.46% (n = 360,000). AID 651768; further: nearly all actives have a fitted effect of over 55% in size
#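 WRN at 20 nM final was preincubated with compound for 15 min at room temperature; reaction started with 100 nM forked duplex oligonucleotide carrying fluorophore and quencher plus 2 mM ATP (final). Unwinding followed kinetically by red fluorescence (ex 525/em 598 nm).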
# FEN1 inhibitor = inhibitors of human flap endonuclease 1; P39748; Recombinant FEN1 flap cleavage, fluorescence, 15 min; Potency, µM (highest dose often 114 µM), without a hit: at the top dose activity change, negative = inhibition, actives largely listed as inhibitors; actives 0.35% (n = 390,000); AID 588795; further: nearly all actives have a fitted effect of over 65% in size
#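 In this screen, 50 nM flap DNA substrate was added to 10 nM FEN1 pretreated with compound for 15 min at room temperature; cleavage was followed with reads at 0 and 15 min, and Hill fitting gave concentration–response parameters.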
# L3MBTL1 block = L3MBTL1 (human) inhibition. Q9Y468. AlphaScreen L3MBTL1–H3K9me1 peptide binding. Potency, µM (titrated, usually from 57.1 µM), inactives show at the highest dose activity, negative = inhibition, actives largely listed as inhibitors. actives 0.66% (n = 230,000); further: nearly all actives have a fitted effect of over 60% in size
#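 L3MBTL1 50 nM + b-AHA-H3(1-15)K9me1 75 nM, 30 min RT; compound added, 30 min RT; streptavidin donor/Ni-chelate acceptor beads 10 ug/mL each final, 30 min RT dark; AlphaScreen read.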
# BLM helicase inh = inhibitors of human Bloom syndrome helicase BLM; P54132; recombinant BLM DNA unwinding, fluorescence dequenching; Potency, µM (doses to about 56.1 µM), inactives show at the highest dose activity change, negative = inhibition, usual class: inhibitors; actives 0.2% (n = 350,000); AID 2528;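 further: plate controls were vehicle for no effect and no enzyme for full effect; nearly all actives have a fitted effect of over 35% in size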
# Starred values were filed as active, the others as inactive; i = inactive; ? = inconclusive; nt = no result given; [ ] = remark or other dose. Hits are enriched below; roughly 1% of the tested compounds scored in any of these assays. The call rests on the fitted dose curve; in most records, active means well fitted curve in the direction sought with a large enough effect; inconclusive means small, poorly fitted or top-dose-only effect, or another doubt; inactive means no such curve, though single readings can be large; an effect the other way counts as inactive or inconclusive. Unless noted, on the % scale 0 is the no-effect control and ±100 the full control effect; potency means the concentration at half of the fitted maximal effect.
SMILES,RECQ1 inh,APEX1 inh,WRN inhibitor,FEN1 inhibitor,L3MBTL1 block,BLM helicase inh
Oc1cc(-c2cccnc2)cc2cccnc12,nt,-4.7%,nt,-5.0%,7.94µM*,nt
CC1=C(C)CS(=O)N(c2ccc(S(N)(=O)=O)cc2)C1 (stereo not given),i,-5.8%,?,-9.7%,-2.3%,-3.7%
CCc1cc(C(=O)/C=C/c2cc3c(cc2C)OCCO3)c(O)cc1O,nt,nt,nt,2.9%,nt,nt
CCOC(=O)C1CCN(C(=O)Nc2ccc3c(c2)nc(C)n3C)CC1,4.5%,-4.8%,-0.3%,-0.4%,nt,2.2%
O=C(Nc1ccccc1)C1=C[C@H](c2csc3ccccc23)C[C@H](OCCCCO)O1,39.8µM*,3.2%,-7.6%,-16.8%,4.5%,-5.1%
CC(=O)OC[C@]12CC[C@H]3[C@@](C)(CC[C@H]4C(C)(C)CCC[C@]34C)[C@@H]1C[C@H](C1=CC(=O)O[C@@H]1OC(C)=O)O2,nt,13.4µM*,nt,nt,-15.0%,nt
Nc1c(O)ccc2c1C(=O)c1ccccc1C2=O,-23.3%,-5.5%,-32.7%,50.1µM*,?,-25.7%
COc1ccc(CCn2c(C)nc3c(c(=O)c4ccccc4n3C)c2=O)cc1,-15.5%,22.1%,-7.5%,50.1µM*,-3.2%,-2.6%
CC(=O)Oc1ccc(C(=O)Nc2cccc(C(=O)NC(C)(C)C)c2)cc1,-5.7%,1.4%,-6.6%,-7.7%,nt,0.7%
COc1ccc(/C=N\NC(=O)c2ccc([N+](=O)[O-])c(C)c2)cc1COc1ccccc1C(N)=O,nt,-31.8%,?,79.4µM*,nt,?
COc1ccc(CCN2C(=O)/C(=C\c3ccco3)SC2=S)cc1OC,-7.8%,18.4%,0.9%,-6.8%,17.8µM*,-26.7%
Cc1cn([C@H]2C[C@H](O)[C@@H](CNCc3ccccc3OCCCN3CCOCC3)O2)c(=O)[nH]c1=O,nt,nt,-8.7%,nt,nt,nt
C[C@H]1O[C@@H](O[C@H]2CC[C@@]3(C)[C@H](CC[C@@H]4[C@@H]3C[C@@H](O)[C@]3(C)[C@@H](C5=CC(=O)OC5)CC[C@]43O)C2)C[C@H](O)[C@@H]1O[C@H]1C[C@H](O)[C@H](O[C@H]2C[C@H](O)[C@H](O[C@@H]3O[C@H](CO)[C@@H](O)[C@H](O)[C@H]3O)[C@@H](C)O2)[C@@H](C)O1,nt,-8.2%,nt,nt,nt,nt
CCN(CC)CCn1c2ccccc2c2cnc(N=CN(C)C)c(C#N)c21,10.7%,?,-7.7%,35.5µM*,-7.9%,64.2%
CN(C)S(=O)(=O)n1cnc(C(CCO)c2ncn(S(=O)(=O)N(C)C)c2CCCO)c1 (stereo not given),nt,-5.7%,2.7%,-14.5%,-5.4%,nt
O=C(COC(=O)c1ccc(Br)o1)NCc1ccc2c(c1)OCO2,nt,-9.5%,-1.0%,-0.6%,-4.8%,nt
CCCn1c(N)c(N(CCOC)C(=O)c2cc3c(s2)CCCCC3)c(=O)[nH]c1=O,nt,-7.1%,-13.9%,6.4%,nt,-0.7%
CC(C)C[C@H](NC(=O)CC[C@H]1O[C@@H](n2ccc(=O)[nH]c2=O)[C@H](O)[C@@H]1O)C(=O)O,nt,nt,-11.0%,nt,nt,nt
O=C(O)c1cc(-c2ccc(/C=N/N3C(=O)C4C5C=CC(CC5)C4C3=O)o2)ccc1Cl (stereo not given),i,-4.5%,-3.3%,1.3%,-14.6%,-2.8%
O=C1CCCC2=C1CC(C(=O)OCc1ccccc1)C(=O)N2Cc1ccccc1 (stereo not given),nt,nt,-2.6%,2.3%,nt,nt
Oc1c(Br)cc(C=Nc2ccc3nc(-c4ccccc4)[nH]c3c2)c(O)c1Br,-10.0%,10.8%,?,39.8µM*,nt,-15.0%
Oc1c(N=Nc2ccccn2)ccc2ccccc12,i,-2.2%,56.2µM*,?,11.2µM*,-8.4%
CN1c2ccc([N+](=O)[O-])cc2N(C)C1(C)c1ccccc1 (stereo not given),nt,-14.5%,-7.3%,-27.9%,14.1µM*,-12.0%
Cc1ccc(NC(=O)c2cc3ccccc3oc2=N)cc1,nt,56.9%,-3.3%,4.6%,nt,-1.3%
O=C(c1ccc(CSc2ccc(Cl)cc2)o1)N1CCOCC1,nt,nt,2.6%,nt,nt,nt
SMILES,RECQ1 inh,APEX1 inh,WRN inhibitor,FEN1 inhibitor,L3MBTL1 block,BLM helicase inh
COc1cc(C2Nc3cccc4cccc(c34)N2)ccc1OC(C)=O,i,-4.1%,-29.7%,39.8µM*,?,-3.3%
O=C(O)C1CCCCC1C(=O)Nc1cccc(Br)c1 (stereo not given),nt,0.474µM*,50.1µM*,-5.8%,12.6µM*,nt
COCCn1c(=NC(=O)c2cc(Cl)sc2Cl)sc2cc(S(N)(=O)=O)ccc21,-8.8%,-2.7%,1.1%,-1.8%,1.2%,-6.0%
CC1=NN(c2nc3ccccc3[nH]2)C(=O)C1Cc1ccccc1 (stereo not given),-6.8%,?,3.0%,6.4%,20µM*,-1.5%
CCN(CC)c1ccc(/C=C/c2ccc3ccc(OC)cc3[n+]2CC)cc1,nt,0.9%,56.2µM*,35.5µM*,nt,2.2%
Oc1ccc(N=Nc2c(O)ccc3ccccc23)cc1,35.5µM*,-12.1%,-26.5%,-20.5%,17.8µM*,-21.9%
Cc1ccc(S(=O)(=O)/N=C2/NC(=O)/C(=C\c3ccccc3)S2)cc1,nt,46.0%,?,-3.5%,-7.2%,nt
CCC(C)S(=O)(=O)c1oc(-c2ccc(F)cc2)nc1S(=O)(=O)c1ccc(F)cc1 (stereo not given),nt,nt,nt,8.4%,nt,-7.9%
COc1cccc(/C=C2/Sc3ccc(C(=O)NCCN4CCCCCC4)cc3NC2=O)c1,nt,-21.0%,3.3%[11.6 µM],50.1µM*,nt,34.1%
CCSc1cc(N2CCCC2)nc(-c2ccc(C)cc2)n1,-4.3%,?,0.4%,89.1µM*,50.0%,-1.2%
CC(/C=N/n1c(-c2cc(C)[nH]n2)n[nH]c1=S)=C\c1ccco1,25.1µM*,-11.6%,?,?,?,-0.3%
COCc1cccc(-c2csc(C(C)(NC(C)=O)c3ccccc3)n2)c1 (stereo not given),nt,nt,1.0%,nt,nt,nt
CCCCCCn1cc(CN2CC(N(C)CCC)CS2(=O)=O)nn1 (stereo not given),nt,nt,-3.1%,nt,nt,nt
CN(Cc1ccccc1)C(=O)c1csc([C@@H]2O[C@H](CO)[C@H](O)[C@H](O)[C@H]2O)n1,nt,nt,2.9%[57.1 µM],nt,nt,nt
COc1ccc(/C=C2\SC(=O)NC2=S)cc1OC,31.6µM*,?,?,-20.6%,-11.1%,-18.3%
COc1cc(/C=C2/SC(=S)NC2=O)ccc1OS(=O)(=O)c1ccc(C)cc1,-27.1%,-3.9%,?,79.4µM*,-5.7%,-17.1%
Oc1[nH]c2ccccc2c1N=Nc1ccccn1,nt,nt,-15.6%,0.1%,nt,nt
CCOC1CCCc2oc(-c3ccc(N(C)C)cc3)c(C(=O)OC)c21 (stereo not given),nt,nt,2.4%,nt,nt,nt
Cc1ccccc1-n1sc2cc(F)ccc2c1=O,-2.5%,0.0%,14.1µM*,79.4µM*,nt,0.5%
Cc1cccc2cc(C3CC(c4ccco4)=NN3S(=O)(=O)c3ccccc3)c(Cl)nc12 (stereo not given),28.2µM*,?,-2.0%,4.2%,-13.8%,-6.4%
COc1cc(N2C(=O)C=CC2=O)ccc1N1C(=O)C=CC1=O,nt,nt,20µM*,50.1µM*,nt,nt
